Source: PubChem BioAssay AID624351 (Southern Research Specialized Biocontainment Screening …, 2012)
Among all 2,400 compounds or so, about 1,400 (58%) were called active. The set was probably picked from earlier hits. The list shows a part of the results. Values without a mark were called inactive.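 How the source made its calls: active means inhibition of 30% or more at any tested dose; inconclusive means primary hits over the limit that were never retested; inactive means the rest.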

Test: coupled detection enzyme interference, dose response, artefact control for MgcRacGAP inhibitor project, biochemical, coupled enzyme counter-screen (AID 624351);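 further: signal is the ADP detection kit reading of free GDP without any GAP enzyme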;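 on inhibition: 0% = median positive control wells and 100% = median negative control wells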
Details: ADP Hunter coupled enzyme counter-screen, fluorescence, no MgcRacGAP; series mostly up to 80 µM; inhibition: at the top concentration

| SMILES | inhibition | IC50 |
| --- | --- | --- |
| Cc1cccc(/C(N)=N/OC(=O)N2c3ccccc3Sc3ccccc32)c1 | 26.5% | – |
| COc1cc(/C=N/NC(=O)CNC(=O)c2ccc3c(c2)OCCO3)ccc1O | – | 58.4 µM (active) |
| COC(=O)c1[nH]c2ccc(Cl)cc2c1NC(=O)Oc1ccccc1 | – | 18.5 µM (active) |
| CCCc1nc2ccccc2c(=O)n1/N=C/c1ccc(O)c(O)c1 | – | 41.7 µM (active) |
| COC(=O)c1ccc2c(c1)C(C)(C)C(/C=C/c1ccc(O)cc1)=[N+]2C | 17.5% | – |
| Oc1cc(O)cc(-c2cc3ccc(O)cc3o2)c1 | – | 25 µM (active) |
| CC1(C)CC(NC(=O)N2c3ccccc3Sc3ccccc32)CC(C)(C)N1 | 8.31% | – |
| Cn1c(=O)[nH]c(N)c(Br)c1=O | 4.71% | – |
| Cc1ccc(-c2csc3n[nH]c(=S)n23)cc1 | – | 61.8 µM (active) |
| O=C(CN1CCCCCC1)Nc1nc2ccccc2s1 | 13.2% | – |
| Cc1cccc2sc(NNC(=O)c3cc(=O)c4ccccc4o3)nc12 | – | 64.9 µM (active) |
| C=C(CN(C)C)C(=O)c1ccc(OC2OC(COC(C)=O)C(OC(C)=O)C(OC(C)=O)C2OC(C)=O)cc1 (stereo not drawn) | -2.5% | – |
| Cc1cnc(NC(=O)CN2CCN(c3ccccc3F)CC2)s1 | 18.6% | – |
| N#Cc1ccc(OCC(=O)Nc2ccc(N3CCCC3)cc2)cc1 | 17.9% | – |
| CCN(CC)CCOc1ccc2c(c1)C(=NNC(=O)c1ccccn1)c1cc(OCCN(CC)CC)ccc1-2 | 25.5% | – |
| CCOC(=O)C1=C(COC(=O)/C=C/c2ccc(O)c(OC)c2)NC(=O)NC1C (stereo not drawn) | – | 53.1 µM (active) |
| COc1ccccc1Nc1ccc2c(O)cc(S(=O)(=O)O)cc2c1 | 10.1% | – |
| COC(=O)C1=C(O)/C(=C\c2ccc(O)c(OC)c2)N=C1C | – | 20 µM (active) |
| CN(C)c1ccc(Nc2ccc([N+](=O)[O-])cn2)cc1 | – | 70.9 µM (active) |
| COCCNC(=O)CN(C(=O)Cn1nnc2ccccc21)c1ccc(C)cc1 | 5.89% | – |
| COc1cc(/C=C/C(=O)OCC(=O)NCC2CCCCC2)ccc1O | – | 35.4 µM (active) |
| Cc1ccc(N2C(S)=C(C#N)C(=O)NC2c2cccs2)cc1 (stereo not drawn) | 5.26% | – |
| O=S(=O)(Nc1ccccc1F)c1cccc(NC(=S)NCCN2CCOCC2)c1 | 2.85% | – |
| COc1cc(-c2nc3ccc(C)cn3c2Nc2ccc3c(c2)OCCO3)ccc1O | – | 34.4 µM (active) |
| CCOC(=O)C1=C(O)/C(=C\c2ccc(O)c(OCC)c2)N=C1C | – | 52.3 µM (active) |
| CN=C1S/C(=C\c2ccc(O)c(Br)c2)C(=O)N1C | – | 45.8 µM (active) |
| O=C1C(Nc2ccc(O)cc2)=C/C(=N/S(=O)(=O)c2cccs2)c2ccccc21 | – | 50.8 µM (active) |

| SMILES | inhibition | IC50 |
| --- | --- | --- |
| COc1cc(/C=N/N=C2/SCC(=O)N2c2ccc(O)cc2)ccc1O | – | 48.1 µM (active) |
| COc1ccc(N2CCN(C(CNS(=O)(=O)c3ccc4c(c3)OCCO4)c3ccco3)CC2)cc1 (stereo not drawn) | 21.5% | – |
| C#CCOCCOCCOCCNc1nc(N2CCN(C(=O)[C@H](CCCN=C(N)N)n3cc(C(N)[C@H](C)CC)nn3)CC2)nc(N2CCN(C(=O)[C@H](CCCN=C(N)N)n3cc(C(N)[C@@H](C)CC)nn3)CC2)n1 (stereo partly drawn) | 3.3% | – |
| CCOc1cc(/C=N/NC(=O)CSc2cccc3cccnc23)ccc1O | – | 36.7 µM (active) |
| COc1cc(/C=N/N=C(\N)c2nonc2N)ccc1O | – | 30.3 µM (active) |
| CC(C1SC(=S)NC1=O)C1SC(=S)NC1=O (stereo not drawn) | -10.8% | – |
| COc1ccc(NCc2cc(=O)[nH]c3ccccc23)cc1 | – | 51.4 µM (active) |
| CCOC(=O)C1=C(C)Nc2ccccc2S1 | – | 41.3 µM (active) |
| COc1ccc(N2CCC(CNC(=O)Nc3ccc(C)c(C)c3)C2)cc1 (stereo not drawn) | 10.1% | – |
| COc1ccc(-n2sc3ccc(F)cc3c2=O)cc1 | 22.9% | – |
| O=[N+]([O-])c1cccc(CN2CCN(Cc3ccco3)CC2)c1 | 20.7% | – |
| CN(C)c1ncc(C2=C(Cl)C(=O)C(N3CCCC3)=C(Cl)C2=O)s1 | -12.5% [at 10 µM] | – |
| COc1cc2[nH]c(=S)nc(Nc3ccc(NC(C)=O)cc3)c2cc1OC | 4.2% | – |
| CCN(CC)CCCNc1ccc2ncn3c4ccc(O)cc4c(=O)c1c23 | 20.9% | – |
| O=C(CNC(=O)c1cccs1)N/N=C/c1ccc(O)cc1O | – | 60.5 µM (active) |
| CCN(CC)CCOCCOc1ccc(Cl)c2ccccc12 | 15% | – |
| O=c1oc(-c2ccc(O)c(O)c2)cc2cccc(O)c12 | – | 20.7 µM (active) |
| COc1ccc(OC)c(CN2CCN(Cc3cccc4ccccc34)CC2)c1 | 19.4% | – |
| N#CC1(Nc2ccc(-c3ccc(NC4(C#N)CCCC4)cc3)cc2)CCCC1 | – | 11.6 µM (active) |
| Cc1cccc2c(N)c3c(nc12)N(C)CC3 | -29.6% | – |
| CC1(C)CC(=O)C2=C(C1)Nc1ccccc1S2 | – | 23.1 µM (active) |
| COc1cc(/C=C(\C#N)C(=O)c2c[nH]c3ccccc23)cc(OC)c1O | – | 51.3 µM (active) |
| COc1cccc2cc(C(=O)Oc3ccc(NC(C)=O)cc3)c(=O)oc12 | 29.4% | – |
| COc1cc(/C=N/Nc2nc3ccccc3[nH]2)ccc1O | – | 17.9 µM (active) |
| COc1cc(/C=C(\C#N)c2nc3ccccc3[nH]2)cc(OC)c1O | – | 27.1 µM (active) |
| Cc1ccc(C(C2=C(O)CC(C)(C)CC2=O)C2C(=O)CC(C)(C)CC2=O)s1 (stereo not drawn) | 1.03% | – |
